Screening data as filed in PubChem.
PLCb3 inh – PLC-beta3 (human) inhibition, primary screen. Purified PLC-beta3, fluorogenic substrate, fluorescence. hit rate 0.18% among 370,000. Q01970. inhibition, % at 12.2 µM; in the data active means inhibition above about 11%;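 further: 0% = median of compound wells on plate and 100% = full blocker control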
Target sequence (Q01970 whole entry, looked up): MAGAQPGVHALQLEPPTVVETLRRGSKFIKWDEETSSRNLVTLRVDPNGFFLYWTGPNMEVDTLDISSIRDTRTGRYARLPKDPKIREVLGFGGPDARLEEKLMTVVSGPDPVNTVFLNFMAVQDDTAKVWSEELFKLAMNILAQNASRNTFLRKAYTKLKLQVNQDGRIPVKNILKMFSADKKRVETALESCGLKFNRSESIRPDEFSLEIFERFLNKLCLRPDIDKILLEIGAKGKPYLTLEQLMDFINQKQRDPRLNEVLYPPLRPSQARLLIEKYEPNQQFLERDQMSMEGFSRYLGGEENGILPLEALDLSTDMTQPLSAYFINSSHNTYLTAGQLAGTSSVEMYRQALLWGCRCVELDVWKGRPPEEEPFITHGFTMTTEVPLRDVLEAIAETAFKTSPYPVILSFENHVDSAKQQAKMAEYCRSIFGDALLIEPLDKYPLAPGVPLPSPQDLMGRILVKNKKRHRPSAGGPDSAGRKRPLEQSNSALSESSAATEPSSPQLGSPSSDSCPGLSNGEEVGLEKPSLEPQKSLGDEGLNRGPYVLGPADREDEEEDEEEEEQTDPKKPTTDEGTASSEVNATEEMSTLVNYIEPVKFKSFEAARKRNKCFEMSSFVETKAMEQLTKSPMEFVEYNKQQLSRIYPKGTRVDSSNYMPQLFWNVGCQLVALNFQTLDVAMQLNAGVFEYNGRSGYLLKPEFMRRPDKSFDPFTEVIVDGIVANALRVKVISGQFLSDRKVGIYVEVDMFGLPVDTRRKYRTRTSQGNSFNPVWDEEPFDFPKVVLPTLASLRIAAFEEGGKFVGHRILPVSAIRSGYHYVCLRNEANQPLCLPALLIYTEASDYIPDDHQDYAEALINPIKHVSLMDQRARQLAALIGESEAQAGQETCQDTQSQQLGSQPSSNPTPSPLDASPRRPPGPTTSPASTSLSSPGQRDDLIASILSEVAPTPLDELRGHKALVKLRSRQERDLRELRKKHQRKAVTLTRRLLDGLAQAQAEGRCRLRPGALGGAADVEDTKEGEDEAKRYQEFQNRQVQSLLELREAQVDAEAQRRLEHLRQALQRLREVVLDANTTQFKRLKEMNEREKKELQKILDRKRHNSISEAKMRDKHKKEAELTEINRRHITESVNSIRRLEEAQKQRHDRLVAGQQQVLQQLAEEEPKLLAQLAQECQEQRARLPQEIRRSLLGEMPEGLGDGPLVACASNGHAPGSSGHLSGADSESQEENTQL
sPLA2-III inh – Inhibits HGIII-sPLA2 liposome hydrolysis, primary screen. hit rate 0.56% among 370,000. inhibition, % at 12.2 µM. QFRET BODIPY PC-A2 liposome hydrolysis, fluorescence. Q9NZ20;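 active means inhibition above mean plus 3 SD of compounds lying within the high and low control bounds, cut at about 19% in these data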;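 further: 0% = median of test compound wells and 100% = no enzyme DMSO wells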
ADAM10 inh – inhibits human ADAM10; recombinant ADAM10, EDANS/DABCYL FRET peptide cleavage, 3 h; inhibition, % at 7 µM; hit rate 0.62% among 370,000;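 active means inhibition above a per-campaign cutoff equal to the mean of compounds falling between control-based bounds plus 3 SD, cut at about 20% in these data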;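 further: 0% = DMSO wells while the 100% control is not disclosed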
proKLK7 act – proKLK7 (human) activation, primary screen; activation, % at 7 µM; hit rate 0.9% among 370,000; P49862; purified proKLK7, EDANS-DABCYL substrate fluorescence; 100% is mature enzyme control, 0% vehicle;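 active means activation above the mean of all tested compounds plus 3 SD, computed per campaign excluding outliers beyond control limits, cut at about 13% in these data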
PLCg1 inh – inhibitors of human phospholipase C gamma1. purified PLC-gamma1, fluorogenic substrate, fluorescence. AID 720700. hit rate 0.84% among 370,000. P19174. inhibition, % at 12.2 µM
ADAM17 inh – ADAM17 inhibition, QFRET primary screen. P78536. recombinant ADAM17, EDANS/DABCYL FRET peptide cleavage. inhibition, % at 6.95 µM. hit rate 0.83% among 370,000. AID 720648;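 active means inhibition above the mean of compounds lying between control limits plus 3 SD, set per campaign, cut at about 8.5% in these data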;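 further: 0% = DMSO-only wells as the low control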
ADAM10 ctr – ADAM10 inhibition, counter-screen for ADAM17 exosite hits | hit rate 47% among 2,900 | recombinant ADAM10, EDANS/DABCYL FRET peptide cleavage, 3 h | shares compounds with ADAM17 inh | AID 743256 | inhibition, % at 6.95 µM;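 active means mean inhibition over the triplicate runs exceeds the activity threshold set in the earlier primary screen, cut at about 20% in these data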;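 further: 0% = DMSO wells and 100% = marimastat wells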
ADAM17 confirm – confirmation of inhibitors of human ADAM17. shares compounds with ADAM17 inh. recombinant ADAM17, EDANS/DABCYL QFRET peptide cleavage. inhibition, % at 6.95 µM. hit rate 65% among 2,900. AID 743257;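 active means mean inhibition across replicates above the hit cutoff set in the primary screen, cut at about 8.5% in these data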;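 further: 0% = DMSO wells and 100% = marimastat wells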
PLCgamma1 ctr – counter-screen for PLC-beta3 inhibitors: inhibitors of human PLC-gamma1 | inhibition, % at 12.3 µM | shares compounds with PLCg1 inh | hit rate 3.1% among 3,300 | purified PLC-gamma1, fluorogenic substrate, fluorescence
PLCbeta3 conf – confirmation of human PLC-beta3 inhibitors. shares compounds with PLCg1 inh. purified PLC-beta3, fluorogenic substrate fluorescence. inhibition, % at 12.3 µM. hit rate 1% among 3,300. AID 743261; in the data active means inhibition above about 11%
hGIII sPLA2 conf – human GIII-sPLA2 inhibition, confirmation | shares compounds with sPLA2-III inh | recombinant hGIII-sPLA2, BODIPY PC-A2 QFRET fluorescence | inhibition, % at 12.2 µM | hit rate 34% among 2,000 | AID 743280;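 active means mean inhibition across triplicates above the hit cutoff set in the earlier primary screen, cut at about 19% in these data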;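 further: 0% = enzyme with DMSO and 100% = DMSO wells lacking enzyme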
535nm interf – 535nm fluorescence interference, HGIII-sPLA2 counter-screen | BODIPY FL product fluorescence interference, QFRET | hit rate 8.5% among 2,000 | shares compounds with sPLA2-III inh | AID 743282 | inhibition, % at 12.2 µM;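 active means average inhibition above the solvent-only control mean plus 3 SD, cut at about 6% in these data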;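 further: 0% = DMSO with substrate plus product and 100% = DMSO with substrate alone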
Numbers without * were called inactive; x = no result shown. An excerpt weighted towards active compounds, which were near 3.4% of everything screened. Unless noted, no stated cut-off is given here; in the data, active means inhibition above about 9.5%; inactive means the rest.

SMILES	PLCb3 inh	sPLA2-III inh	ADAM10 inh	proKLK7 act	PLCg1 inh	ADAM17 inh	ADAM10 ctr	ADAM17 confirm	PLCgamma1 ctr	PLCbeta3 conf	others
CC1CCN(C(=O)CCc2nnc3ccc(NCCCN4CCCC4=O)nn23)CC1	-5	5	-20	0	-6	-9	x	x	x	x
CCOC(=O)CC1(C)Oc2ccccc2N1S(=O)(=O)c1ccc(C)cc1 (stereo unspecified)	4	-2	14	0	9.8*	9.9*	8	6	-1	-5
CC(C)[C@@H](C)/C=C/[C@@H](C)[C@H]1CC[C@@H]2[C@]1(C)CCC1[C@]23C=C[C@]2(C[C@@H](O)CC[C@]12C)N(C(=O)Cc1ccccc1)O3 (stereo partly specified)	0	2	-3	0	3	-1	x	x	x	x
CN(Cc1ccccc1)S(=O)(=O)c1ccc(NC(=O)C2CCCO2)cc1 (stereo unspecified)	-5	23*	0	0	4	8.9*	-5	-1	x	x	hGIII sPLA2 conf=-5;535nm interf=-14
Cn1c(=O)c2c(nc(CN3CCN(CCO)CC3)n2Cc2cccc3ccccc23)n(C)c1=O	2	2	-1	0	0	-3	x	x	x	x
CCOC(=O)Cc1c(C)nc(N)[nH]c1=O	-2	-4	-3	0	1	-3	x	x	x	x
C=CCN=C1NC(c2cccc(Cl)c2)C(C(=O)OC)=C(C)N1Cc1cccc(C(F)(F)F)c1 (stereo unspecified)	12*	-8	0	0	9	10.0*	8	8	-11	-7
COC(=O)[C@]12C[C@H](CC(=O)N3CCN(C(=O)c4ccco4)CC3)C(=O)N(Cc3ccc(Cl)cc3Cl)C1=C[C@H](COCc1ccccc1)O[C@@H]2C	-1	-22	17	1	13*	13*	18	10*	-4	-2
CCN(CC)S(=O)(=O)c1ccc(Cl)c(NC(=S)NC(=O)C2CCCC2)c1	-5	-5	10	-1	4	5	x	x	x	x
CC1CCC(NC(=O)C(NS(=O)(=O)c2cccc3nsnc23)C(C)C)CC1 (stereo unspecified)	-3	86*	1	0	11*	13*	5	7	3	2	hGIII sPLA2 conf=-4;535nm interf=-7
COc1ccccc1N1CCN(S(=O)(=O)CCNC(=O)Cc2ccc(F)cc2)CC1	-7	10	-7	0	3	-3	x	x	x	x
Cc1cc(/C=C2\NC(=S)N(C)C2=O)ccc1N1CCCC1	-40	7	9	0	-35	8.9*	10	8	x	x
Cn1cc([N+](=O)[O-])c(C(=O)NNC(=O)c2ccc([N+](=O)[O-])cc2)n1	10	8	5	-1	5	8.8*	8	9	x	x
C=CCn1c(N(C)C)nc2c1c(=O)[nH]c(=O)n2C	3	2	14	1	4	9.8*	-18	-4	x	x
C=CCNC(=S)NNC(=O)CSc1nc2ccccc2s1	-3	30*	5	0	0	11*	0	5	x	x	hGIII sPLA2 conf=20*;535nm interf=0
C=C(C)COc1ccc(-c2n[nH]c(C)c2-c2ccc(Br)cc2)c(O)c1	2	-16	18	-1	1	11*	22*	12*	x	x
N#Cc1ccc(OCC(O)CN2CCN(c3ncc(C(F)(F)F)cc3Cl)CC2)cc1 (stereo unspecified)	-4	-5	12	1	1	4	x	x	x	x
Cc1nn(CC(=O)N2CCN(c3ccccc3)CC2)c(C)c1[N+](=O)[O-]	-6	6	-4	0	0	-1	x	x	x	x
O=C(COc1ccccc1)NCC(=O)NC1CCCCC1	-7	0	-7	0	-1	-6	x	x	x	x
CC(C)CCNC(=O)[C@@H](Cc1ccccc1)NC(=O)[C@H]1O[C@@H](n2ccc(=O)[nH]c2=O)[C@H](O)[C@@H]1O	-1	-3	-3	1	1	-4	x	x	x	x
CCOC(=O)c1c(S(=O)(=O)Nc2ccccc2OCC)c(C)n(C)c1C	-2	-1	-5	1	0	0	x	x	x	x
CC(C)C[C@H]1CNC(=O)C(=O)N1CC1CCN(CCc2ccccc2)CC1	5	-3	4	0	4	3	x	x	x	x
O=C(C[C@@H]1C/C=C\CCC(=O)OC[C@@H]2CCCN2C1=O)N[C@@H](CO)Cc1ccccc1	12*	16	3	1	13*	8.9*	4	3	6	1
Cc1ccc(OCCn2c(CCNC(=O)C3CCCCC3)nc3ccccc32)cc1	9	1	-2	x	7	-5	x	x	x	x
COc1ccc(-n2c(=S)[nH]c3cc(C(=O)Nc4ccccc4OC)ccc3c2=O)c(OC)c1	-3	1	17	0	1	9.0*	28*	12*	x	x
COc1ccc(NC(=O)CC2C(=O)N(C)C(=S)N2Cc2ccncc2)cc1 (stereo unspecified)	0	-6	9	0	10*	9.1*	1	2	-6	-6
COc1ccccc1OCC(=O)NC1CCCCCC1	0	1	1	1	1	-1	x	x	x	x
OC(CN1CCN(c2ncc(C(F)(F)F)cc2Cl)CC1)c1ccccc1 (stereo unspecified)	2	2	3	0	13*	10*	-7	-3	-6	-4
CC(=O)Nc1ccc(SC[C@H](CC(C)C)N2CCN(CCc3ccccc3)CCC2=O)cc1	1	-15	6	0	-1	9.0*	-9	-1	x	x
